Source: PubChem BioAssay AID540259 (Broad Institute, 2011)
Entries with a potency or affinity are not part of this list. A number with no mark means an inactive call.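 Rule for the calls: active = cell killing, meaning signal decrease, with fitted half-maximal dose at or below ten times the top valid tested dose; inconclusive = poor fit, or flat curve with 30 to 70% signal loss; inactive = the rest.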

assay: ATP-based viability loss in HeLa cells – cell-based, CellTiter-Glo luminescence, cherry-pick samples, cytotoxicity control for MITF activator project, dose response (AID 540259); details: 24 h; series mostly up to 35 µM; activity change, negative = cytotoxicity: at the top concentration;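 note: 0% = DMSO neutral control and -100% = mitoxantrone positive control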

Row | Structure (SMILES) | activity change, negative = cytotoxicity
1 | COc1ccc(/C=N/Nc2snc(SC)c2C#N)cc1OC | 7.17%
2 | COC(=O)c1cn(CC(=O)NCc2cccs2)c2ccccc12 | 21.6%
3 | CCn1cnc2cc(NCc3ccccc3Cl)ccc21 | -1.68%
4 | c1ccc2c(c1)CC/C2=N/Nc1nc2ccccc2[nH]1 | -8.38%
5 | CC(=O)N1N=C(c2ccc(C)cc2)OC1c1ccc(Br)cc1 (configuration not stated) | 1.6%
6 | COc1ccc(/C(N)=N/OC(=O)c2cccs2)cc1OC | -1.87%
7 | COCc1ccc(-c2c(-c3ccc(OC)cc3)oc(=O)c3cc(OC)c(OC)cc23)cc1 | -8.39%
8 | CCCc1nc2ccc(NC(C)=O)cc2c(=O)n1Cc1ccc(Cl)cc1 | 11%
9 | Cn1cccc1C(=O)N/N=C/c1c(Cl)cccc1Cl | 0.429%
10 | Nc1c(C(=O)C2CC2)sc2nc3c(cc12)CCC3 | -0.641%
11 | Cc1ccnc(NC(=O)C2CC(=O)N(Cc3ccccc3)C2)c1 (configuration not stated) | 18.2%
12 | c1csc(CSc2nc3ccccc3s2)c1 | -1.49%
13 | CC(=O)N(c1ccccc1)c1nnc(-c2cnc(C)cn2)s1 | -1.1%
14 | c1csc(-c2nc(N3CCCCC3)no2)c1 | -0.703%
15 | Clc1ccc(-c2cc(CSc3ccccc3)on2)cc1 | -6.17%
16 | Cc1nc(SCc2ccccc2)nc2c1CCC2 | -15.5%
17 | COc1ccc(-c2noc(-c3cccc(OC)c3OC)n2)cc1OC | -1.26%
18 | CCN(CC)C(=O)CCc1nnc(Cc2cccc(C(F)(F)F)c2)o1 | -0.229%
19 | CC(C)(C)C(=O)N1CCN(c2nc3ccccc3s2)CC1 | -0.769%

Row | Structure (SMILES) | activity change, negative = cytotoxicity
20 | CCCC(=O)N1c2ccc(-c3csc(N)n3)cc2CC1C (configuration not stated) | 16%
21 | COc1ccc(C(=O)c2ccc(CC#N)s2)cc1 | -7.56%
22 | c1ccc(COc2ccc(-c3csnn3)cc2)cc1 | 2.43%
23 | C=CCSc1nncn1/N=C/c1ccc(OC)cc1 | 11.5%
24 | Cc1cccc(Nc2nc3c(s2)CCCC3)c1 | -9.87%
25 | CCn1c(C(=O)NC2CCC(C)CC2)cc2sccc21 (configuration not stated) | -2.55%
26 | Fc1cc(Br)ccc1COc1ccc(-c2nnco2)cc1 | 6.77%
27 | CCc1c(C(=O)Nc2ccc(C)c(C)c2)[nH]c(C)c1C(C)=O | 0.691%
28 | Cc1nc2ccccn2c1C(=O)N/N=C/c1ccc2c(c1)OCO2 | -3.12%
29 | O=C(Nc1ccc(C(F)(F)F)cc1)c1ccccc1 | 9.08%
30 | c1ccc(SCc2nc(-c3ccccn3)no2)cc1 | 17%
31 | CCCc1ccc(C(=O)NNc2ccccc2F)cc1 | 5%
32 | COc1ccc(Nc2nc(N)c3ccccc3n2)c(OC)c1 | -7.04%
33 | Cc1ccc(NC(=O)Nc2ccc3c(c2)OCO3)c(OC(F)F)c1 | 3.43%
34 | Cc1nc(-c2ccc(NC(=O)c3ccccc3Br)cc2)cs1 | 10.2%
35 | Nc1ncccc1OCc1ccc(Br)cc1 | -6.3%
36 | Cc1ccc(Nc2nc(CSc3n[nH]c(N)n3)cs2)cc1 | 4.55%
37 | COc1ccccc1C(=O)NCCC(=O)NC1CCC(C)CC1 (configuration not stated) | 9.79%
